From PubChem BioAssay AID588763 (NMMLSC, 2011) come the findings set out here.

Results with a measured potency or affinity are listed apart. Calls of active or inactive are those of the source. The rule behind the calls is not given here.

The target of the assay is Beta-2 adrenergic receptor (Homo sapiens) (UniProt P07550). Kind of assay: beta2AR agonists driving receptor internalization, dose response, cell-based, FAP fluorogen, flow cytometry, cherry pick 1 (AID 588763). To be noted: AM2.2-beta2AR cells, 90 min; series mostly up to 33 µM. Background: Flow cytometry measures light scatter and fluorescence of single cells or particles in a stream.
Chain of Beta-2 adrenergic receptor (Homo sapiens) (P07550 whole entry, looked up): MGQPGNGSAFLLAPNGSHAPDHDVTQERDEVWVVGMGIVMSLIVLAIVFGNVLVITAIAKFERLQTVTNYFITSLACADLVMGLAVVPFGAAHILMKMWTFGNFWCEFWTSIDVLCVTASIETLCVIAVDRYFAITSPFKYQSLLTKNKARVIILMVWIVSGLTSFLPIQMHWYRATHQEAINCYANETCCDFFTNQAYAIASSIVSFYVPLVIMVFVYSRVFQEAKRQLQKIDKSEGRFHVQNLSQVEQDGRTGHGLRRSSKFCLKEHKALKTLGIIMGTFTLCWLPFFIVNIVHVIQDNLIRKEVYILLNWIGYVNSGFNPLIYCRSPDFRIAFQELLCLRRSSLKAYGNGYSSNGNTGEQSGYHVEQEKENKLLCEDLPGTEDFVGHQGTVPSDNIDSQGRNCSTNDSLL
As to `CCNCC(O)c1cccc(O)c1` (stereo not drawn), the compound was classed as inactive.
The result for `COc1ccc(OC)c(C(O)C2CCCCN2)c1` (stereo not drawn) reads “inactive”.
Take `CC(CCc1ccccc1)NC(C)C(O)c1ccc(O)cc1` (stereo not drawn): the result was inactive.
Regarding `COc1ccc(OC)c2c1CCC1NCCOC21` (stereo not drawn), the compound was classed as inactive.
The result for `CC(NCc1ccc(Cl)c(Cl)c1)C(O)c1ccccc1` (stereo not drawn) reads “inactive”.
In the case of `COc1ccc(C(O)CNC(C)C)c(F)c1OC` (stereo not drawn), the compound was classed as inactive.
In the case of `COc1cc(C(O)CNC(C)C)cc(F)c1OC` (stereo not drawn), the result was inactive.
To `COc1ccc(OC)c([C@@H](O)[C@H](C)NC(C)(C)C)c1` belongs “inactive”.
